Experimental data as given in publication PMC4336329 (PLoS ONE, 2015).
About 14,000 (4.5%) of roughly 310,000 compounds showed an effect of 50% or more. The effect is printed as a negative number. What follows is part of a selection rich in strong results, with near analogues and random picks from the rest.
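Also: peak tail current of the secondary pulse compared with the same well before compound.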

These molecules were tested against human ether-à-go-go-related gene (hERG) potassium channel (human, UniProt Q12809) (assay: primary screen, population patch clamp on CHO cells stably expressing hERG; higher = less effect of the substance).
Chain of human ether-à-go-go-related gene (hERG) potassium channel (Q12809 whole entry, looked up): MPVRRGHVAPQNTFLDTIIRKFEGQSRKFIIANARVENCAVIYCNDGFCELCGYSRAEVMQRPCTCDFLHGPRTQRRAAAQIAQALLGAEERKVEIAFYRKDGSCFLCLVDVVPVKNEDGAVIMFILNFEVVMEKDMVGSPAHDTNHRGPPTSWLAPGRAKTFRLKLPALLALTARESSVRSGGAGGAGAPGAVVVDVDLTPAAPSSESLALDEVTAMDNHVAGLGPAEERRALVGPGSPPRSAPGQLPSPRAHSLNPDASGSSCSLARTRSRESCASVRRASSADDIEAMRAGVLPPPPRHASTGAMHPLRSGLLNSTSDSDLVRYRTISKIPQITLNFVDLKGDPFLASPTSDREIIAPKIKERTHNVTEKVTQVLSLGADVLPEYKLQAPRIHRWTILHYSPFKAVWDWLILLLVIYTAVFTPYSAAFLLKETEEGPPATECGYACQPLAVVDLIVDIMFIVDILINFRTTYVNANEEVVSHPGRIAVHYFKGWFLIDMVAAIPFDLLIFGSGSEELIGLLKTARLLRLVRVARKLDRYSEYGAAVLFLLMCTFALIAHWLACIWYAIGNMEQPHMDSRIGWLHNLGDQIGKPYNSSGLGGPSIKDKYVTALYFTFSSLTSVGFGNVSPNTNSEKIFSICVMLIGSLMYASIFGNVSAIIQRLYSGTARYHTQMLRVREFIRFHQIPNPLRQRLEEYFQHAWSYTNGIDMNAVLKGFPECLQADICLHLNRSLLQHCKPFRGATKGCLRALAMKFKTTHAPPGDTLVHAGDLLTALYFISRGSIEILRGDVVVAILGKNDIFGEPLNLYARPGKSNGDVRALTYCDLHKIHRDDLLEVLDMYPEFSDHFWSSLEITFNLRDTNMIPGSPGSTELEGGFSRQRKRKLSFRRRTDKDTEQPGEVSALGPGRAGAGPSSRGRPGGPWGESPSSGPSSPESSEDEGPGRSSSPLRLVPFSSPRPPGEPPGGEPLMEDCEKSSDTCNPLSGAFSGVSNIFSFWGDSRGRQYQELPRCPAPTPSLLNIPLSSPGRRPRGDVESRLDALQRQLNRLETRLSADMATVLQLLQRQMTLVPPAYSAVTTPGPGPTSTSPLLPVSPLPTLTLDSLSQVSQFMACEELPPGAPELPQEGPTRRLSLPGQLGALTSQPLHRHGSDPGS
`CC1CCc2c(sc(NC(=O)COC(=O)c3ccccc3NCc3ccco3)c2C#N)C1` (stereo not drawn) was tested, and the “hERG current change (%, negative = inhibition) at 10uM” value was 7.34%. For `Cc1cc(C)nc(/N=C(\N)Nc2ccccc2-c2ccccc2)n1`, the “hERG current change (%, negative = inhibition) at 10uM” value was -43.2%. In the case of `O=C(NCc1ccccc1Cl)c1ccc2ccccc2n1`, the “hERG current change (%, negative = inhibition) at 10uM” value is reported as -1.85%. For `CCCc1nc2c(sc3nc4c(cc32)COC(C)(C)C4)c(=O)n1CCN(CC)CC`, the “hERG current change (%, negative = inhibition) at 10uM” value was -17.8%. In the case of `O=C(CSc1nnc(-c2ccccc2)n1-c1ccccc1)NCc1ccco1`, the “hERG current change (%, negative = inhibition) at 10uM” value is reported as 1.47%. For `COc1ccccc1CNC(=O)CCCOc1cc(=O)n(C)c2ccccc12`, the “hERG current change (%, negative = inhibition) at 10uM” value was 4.57%. `CCOC(=O)CC1ON(C)C(=O)N1c1ccc([N+](=O)[O-])cc1` (stereo not drawn) was tested, and the “hERG current change (%, negative = inhibition) at 10uM” value was -6.46%. For `CCOC(=O)c1c(C)[nH]c(C)c1C(=O)COC(=O)/C=C/c1cccc(C(F)(F)F)c1`, the “hERG current change (%, negative = inhibition) at 10uM” value was 1.35%. In the case of `O=C(NC(Cc1ccccc1)c1ccc2c(c1)OCCCO2)c1ccccc1` (stereo not drawn), the “hERG current change (%, negative = inhibition) at 10uM” value is reported as 19.1%. With `O=C(Cc1cccs1)Nc1nc(-c2ccc(F)c(F)c2)cs1` the “hERG current change (%, negative = inhibition) at 10uM” value was 19%. `Cc1ccc(S(=O)(=O)Nc2cc(-c3nn(C)c(=O)c4ccccc34)ccc2N2CCOCC2)cc1` was tested, and the “hERG current change (%, negative = inhibition) at 10uM” value was -57%. With `O=C(O)c1cccc(OS(=O)(=O)c2cc(Br)ccc2Br)c1` the “hERG current change (%, negative = inhibition) at 10uM” value was -9.65%. For `CCN(c1ccccc1)S(=O)(=O)c1cc(C(=O)OC(C)C(=O)Nc2ccc3c(c2)OCCO3)ccc1C` (stereo not drawn), the “hERG current change (%, negative = inhibition) at 10uM” value was 14.1%. For `CC1CCC2(CC1)NC(=O)N(CC(=O)N1CCN(C(=O)c3cccs3)CC1)C2=O` (stereo not drawn), the “hERG current change (%, negative = inhibition) at 10uM” value was -9.44%. `CC(C)(C)NC(=O)CSc1nc2ccccc2c(=O)[nH]1` was tested, and the “hERG current change (%, negative = inhibition) at 10uM” value was 11.7%. In the case of `CCn1ccnc1CN(C)Cc1cn(-c2cccc(C)c2)nc1-c1cccc(F)c1`, the “hERG current change (%, negative = inhibition) at 10uM” value is reported as -18.3%. In the case of `CCOc1cc(C2NC(=O)NC2=O)ccc1O` (stereo not drawn), the “hERG current change (%, negative = inhibition) at 10uM” value is reported as 17.4%. With `CN(C)Cc1c(O)ccc2ccccc12` the “hERG current change (%, negative = inhibition) at 10uM” value was 0.0591%. With `COCCNc1nc(SCC(=O)N2CCN(c3ccccc3)CC2)nc2ccccc12` the “hERG current change (%, negative = inhibition) at 10uM” value was -86.9%. In the case of `O=C(OC(C(=O)NCc1cccs1)c1ccccc1F)c1ccco1` (stereo not drawn), the “hERG current change (%, negative = inhibition) at 10uM” value is reported as 20.5%. `O=C1C2C3C=CC(C3)C2C(=O)N1c1ccc(N2CCN(c3ccccn3)CC2)c([N+](=O)[O-])c1` (stereo not drawn) was tested, and the “hERG current change (%, negative = inhibition) at 10uM” value was -18.6%. With `Cc1ccc(-c2noc(CCC(=O)NCC3CCN(Cc4cccc(C)c4)CC3)n2)cc1` the “hERG current change (%, negative = inhibition) at 10uM” value was -63.8%. In the case of `CC(=O)Nc1cccc(NC(=O)CSc2nccn2Cc2ccc(F)cc2)c1`, the “hERG current change (%, negative = inhibition) at 10uM” value is reported as 0.742%. `N#C/C(=C/c1ccc(Br)s1)C(=O)NCCc1c[nH]c2ccccc12` was tested, and the “hERG current change (%, negative = inhibition) at 10uM” value was 18.8%.
